Shiga toxin inh = inhibitors of Shiga toxin in Vero cells; Vero cells, Shiga toxin protein synthesis inhibition reporter; inhibition, % at 38.7 µM; 290,000 tested, 9.2% active; AID 2315; in the data active = inhibition mostly above about 28%, no sharp cut-off; inactive = mostly below about 43%; note: 0% is about no effect
LmPK inh = inhibitors of Leishmania mexicana pyruvate kinase | Q27686 | purified LmPK, Kinase-Glo ATP luminescence, 1 h | Potency, µM (highest dose often 57.5 µM), inactives show at the highest dose activity change, negative = inhibition, most hits filed as inhibitors | 290,000 tested, 0.37% active | AID 1721; note: potency is the fitted concentration of half-maximal effect; % is set by controls: 0 for no effect and ±100 for the full control effect
Target sequence (Q27686 whole entry, looked up): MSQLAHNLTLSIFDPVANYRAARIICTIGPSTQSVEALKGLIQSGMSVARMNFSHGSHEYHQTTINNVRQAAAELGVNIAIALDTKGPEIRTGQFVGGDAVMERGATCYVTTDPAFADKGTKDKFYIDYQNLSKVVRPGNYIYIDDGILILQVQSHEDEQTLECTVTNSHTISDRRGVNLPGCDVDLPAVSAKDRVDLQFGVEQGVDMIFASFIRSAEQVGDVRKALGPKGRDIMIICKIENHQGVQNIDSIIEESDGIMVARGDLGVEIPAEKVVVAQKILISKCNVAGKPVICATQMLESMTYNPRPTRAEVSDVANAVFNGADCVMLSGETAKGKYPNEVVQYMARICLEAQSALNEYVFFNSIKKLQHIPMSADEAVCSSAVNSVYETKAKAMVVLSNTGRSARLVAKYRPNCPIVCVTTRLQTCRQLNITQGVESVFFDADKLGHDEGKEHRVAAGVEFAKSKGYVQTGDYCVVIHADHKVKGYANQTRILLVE
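ATP generated from ADP (0.1 mM) and PEP (0.5 mM) by 0.1 nM LmPK over 1 h at room temperature (pH 7.2 imidazole buffer) was detected by coupled luciferase luminescence. Values were normalized to uninhibited and no-enzyme wells.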
RE007 growth inh = less growth of the S. pombe RE007 Vpr strain. S. pombe RE007 Vpr strain, BacTiter-Glo ATP luminescence, 24 h. Potency, µM (titrated, usually from 92.2 µM), inactives show at the top dose activity change, negative = less growth, hits mostly inhibitors. 360,000 tested, 0.21% active; active = well fitted falling curve with a large enough effect; inconclusive = small, poorly fitted or top-dose-only effect; inactive = no such curve, though single readings can be large or run the other way; note: potency is the fitted concentration of half-maximal effect; % is set by controls: 0 for no effect and ±100 for the full control effect; nearly all actives have a fitted effect of over 50% in size
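Fission yeast RE007 carrying one integrated HIV-1 vpr copy, seeded at OD 0.01 in PMG+AL medium with 23 nL pinned compound. Grown 24 h at 30 degrees; viability read by BacTiter-Glo luminescence after 5 min.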
Giardia FBPA inh-1 = blocks Giardia fructose-bisphosphate aldolase activity; A8B2U2; purified Giardia FBPA; Potency, µM (series often up to 59.6 µM), for inactives: top-dose activity, negative = inhibition, hits mostly inhibitors; 290,000 tested, 0.71% active; note: potency is the fitted concentration of half-maximal effect; % is set by controls: 0 for no effect and ±100 for the full control effect; nearly all actives have a fitted effect of over 55% in size
Target sequence (A8B2U2 whole entry, looked up): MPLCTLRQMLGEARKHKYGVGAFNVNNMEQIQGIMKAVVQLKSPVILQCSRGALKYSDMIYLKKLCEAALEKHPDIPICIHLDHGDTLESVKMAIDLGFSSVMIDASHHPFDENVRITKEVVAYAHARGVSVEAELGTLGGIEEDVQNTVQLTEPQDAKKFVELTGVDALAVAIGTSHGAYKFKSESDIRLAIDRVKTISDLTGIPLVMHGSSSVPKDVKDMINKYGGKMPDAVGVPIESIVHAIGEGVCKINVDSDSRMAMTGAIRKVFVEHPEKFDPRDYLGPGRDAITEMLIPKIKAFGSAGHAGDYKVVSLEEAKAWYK
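Giardia FBPA (40 nM reagent) was preincubated 10 min at RT with compound (up to 57.5 uM final), then substrate plus GAPDH/TPI/NAD/arsenate coupling system with diaphorase/resazurin was added; resorufin fluorescence (525/598 nm) was read after 20 min.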
Cycloheximide cs = counter-screen hit for Shiga toxin inhibitors, cycloheximide | max response, % | 300,000 tested, 12% active | cell reporter, cycloheximide protein synthesis inhibition counterscreen; in the data active = max response mostly above about 13%, no sharp cut-off; inactive = mostly below about 14%; note: read at 38.3 µM for the half of the compounds with a filed dose; 0% is about no effect
Tb PYK inh = blocks Trypanosoma brucei pyruvate kinase; Potency, µM (highest dose often 76.8 µM), inactives show top-dose activity, negative = inhibition, hits mostly inhibitors; 410,000 tested, 0.12% active; Q57TT1; TbPYK enzyme, Kinase-Glo Plus ATP luminescence, 45 min; note: potency is the fitted concentration of half-maximal effect; % is set by controls: 0 for no effect and ±100 for the full control effect; nearly all actives have a fitted effect of over 50% in size
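Assay buffer: 50 mM TEA pH 7.2, 100 mM KCl, 10 mM MgCl2, 0.05% BSA, 0.01% Tween-20. Pyruvate kinase from T. brucei plus substrate met compound, then ADP (130 uM final). Luminescence was read post 45 min RT.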
Giardia growth = Giardia lamblia growth inhibition; Potency, µM (highest dose often 57.5 µM), for inactives: at the top dose activity change, negative = inhibition, hits mostly inhibitors; 1,500 tested, 5% active; shares compounds with Giardia FBPA inh-1; Giardia lamblia trophozoite growth inhibition;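 note: potency is the fitted concentration of half-maximal effect; trophozoites exposed to compound for 48 h at 37 °C; % is set by controls: 0 for no effect and ±100 for the full control effect; nearly all actives have a fitted effect of over 70% in size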
Mammalian tox = toxic to mammalian cells in Giardia aldolase counter-screen. 1,500 tested, 4% active. mammalian cell viability counter-screen, qHTS. shares compounds with Giardia FBPA inh-1. Potency, µM (top dose mostly 57.5 µM), for inactives: at the highest dose viability change, negative = toxicity, most hits filed as inhibitors;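 note: Chinese hamster ovary cells used as mammalian cytotoxicity surrogate; viability measured as cellular ATP by luminescence; potency is the fitted concentration of half-maximal effect; compound exposure lasted 48 h before reading; % is set by controls: 0 for no effect and ±100 for the full control effect; nearly all actives have a fitted effect of over 60% in size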
Giardia FBPA inh-2 = confirmation of Giardia fructose-bisphosphate aldolase inhibitors | shares compounds with Giardia FBPA inh-1 | purified Giardia aldolase enzyme activity, qHTS | Potency, µM (series often up to 57.5 µM), inactives show at the highest dose activity change, negative = inhibition, actives largely listed as inhibitors | 1,500 tested, 5% active | AID 2787; note: potency is the fitted concentration of half-maximal effect; % is set by controls: 0 for no effect and ±100 for the full control effect; nearly all actives have a fitted effect of over 45% in size
Rabbit aldolase = rabbit FBP aldolase inhibition by Giardia aldolase hits; Rabbit muscle FBPA enzyme inhibition, selectivity counter-screen; AID 2794; 1,500 tested, 4% active; Potency, µM (highest dose often 57.5 µM), inactives show at the top dose activity, negative = inhibition, most hits filed as inhibitors; shares compounds with Giardia FBPA inh-1; note: potency is the fitted concentration of half-maximal effect; % is set by controls: 0 for no effect and ±100 for the full control effect; nearly all actives have a fitted effect of over 60% in size
GAPDH counter = counter-screen for Giardia aldolase inhibitors: GAPDH coupling enzyme; shares compounds with Giardia FBPA inh-1; GAPDH coupling enzyme counterscreen, biochemical, qHTS; Potency, µM (highest dose often 57.5 µM), without a hit: at the top dose activity change, negative = inhibition, most hits filed as inhibitors; 1,500 tested, 6% active; note: potency is the fitted concentration of half-maximal effect; % is set by controls: 0 for no effect and ±100 for the full control effect; nearly all actives have a fitted effect of over 55% in size
* marks the source's active call; other numbers are inactive results; ! = repeats disagree; [ ] = another dose, or the depositor's remark. Shown is part of a subset that was picked to be rich in hits. Unless noted, calls come from the whole dose curve; as a rule, active = well fitted curve in the direction sought with a large enough effect; inconclusive = small, poorly fitted or top-dose-only effect, or another doubt; inactive = no such curve, though single readings can be large; an effect the other way counts as inactive or inconclusive.

How did NC(=S)N/N=C/c1ncc(C(F)(F)F)cc1Cl do in these assays?
Shiga toxin inh: 10.9; LmPK inh: 3.3%; RE007 growth inh: -8.8%; Giardia FBPA inh-1: 6.29µM*; Cycloheximide cs: -0.4; Tb PYK inh: -0.1%; Giardia growth: 3.1%[10.4 µM]; Mammalian tox: inconclusive; Giardia FBPA inh-2: -18.0%; Rabbit aldolase: 4.3%; GAPDH counter: inconclusive

Results for O=C(Nc1nnc(C2=COCCO2)o1)c1ccc(S(=O)(=O)N2CCOCC2)cc1 ?
Shiga toxin inh: -4.4; LmPK inh: 6.0%[11.5 µM]; RE007 growth inh: 10.6%; Giardia FBPA inh-1: 19.9µM*; Cycloheximide cs: -2.2; Tb PYK inh: 6.1%; Giardia growth: inconclusive; Mammalian tox: -5.1%; Giardia FBPA inh-2: 2.7%; Rabbit aldolase: 5.2%; GAPDH counter: 5.8%

Results for COc1ccc(CN2CCN(Cc3c[nH]c4ccccc34)CC2)cc1 ?
Shiga toxin inh: 18.9; LmPK inh: -10.9%; RE007 growth inh: -15.8%; Giardia FBPA inh-1: inconclusive; Cycloheximide cs: 5.1; Tb PYK inh: 28.1%; Giardia growth: -8.7%[38.3 µM]; Mammalian tox: 2.2%; Giardia FBPA inh-2: -3.8%; Rabbit aldolase: -4.6%; GAPDH counter: -12.1%

What do the screens show for `O=[N+]([O-])c1ccccc1CN1CCN(Cc2c[nH]c3ccccc23)CC1`?
Shiga toxin inh: -3.2; LmPK inh: 9.9%; RE007 growth inh: 5.2%; Giardia FBPA inh-1: 19.9µM*; Cycloheximide cs: 1.2; Tb PYK inh: 20.4%; Giardia growth: 5.0%[10.4 µM]; Mammalian tox: -23.1%; Giardia FBPA inh-2: 0.8%; Rabbit aldolase: 3.4%; GAPDH counter: 5.5%

Results for CS(=O)(=O)N1N=C(c2cccs2)CC1c1ccccc1F (stereo unspecified) ?
Shiga toxin inh: 11.8; LmPK inh: 4.9%; RE007 growth inh: -3.8%; Giardia FBPA inh-1: 3.3%; Cycloheximide cs: -1.7; Tb PYK inh: -7.2%

What do the screens show for `NC(=O)C1CCN(C(=O)c2ccccc2SCC(=O)NCC2CCCCC2)CC1`?
Shiga toxin inh: -4.1; LmPK inh: -1.6%; RE007 growth inh: 0.3%; Cycloheximide cs: -1.1; Tb PYK inh: 2.9%

How did CCC(=O)N1c2ccc(S(=O)(=O)NCc3ccc(F)cc3)cc2CC1C (stereo unspecified) do in these assays?
Tb PYK inh: -1.3%

What do the screens show for `CC(C)N1CCc2c(sc(NC(=O)Cc3ccccc3)c2C(N)=O)C1`?
Shiga toxin inh: -4.2; LmPK inh: -5.6%; RE007 growth inh: 0.1%; Giardia FBPA inh-1: 12.6µM*; Cycloheximide cs: -3.9; Tb PYK inh: -1.8%; Giardia growth: inconclusive; Mammalian tox: 10.6%; Giardia FBPA inh-2: 9.0%; Rabbit aldolase: 8.4%; GAPDH counter: 9.5%

How did Cc1cccc2c(N)c3c(nc12)N(C)CC3 do in these assays?
Shiga toxin inh: 5.5; LmPK inh: -0.4%; Giardia FBPA inh-1: 15.8µM*; Cycloheximide cs: 1.8; Tb PYK inh: 1.1%; Giardia growth: inconclusive; Mammalian tox: 11.7%; Giardia FBPA inh-2: -1.2%; Rabbit aldolase: -5.9%; GAPDH counter: 7.6%

What do the screens show for `O=C(Nc1ccccc1)N1CCC(O)(c2cccc(C(F)(F)F)c2)CC1`?
Shiga toxin inh: -1.9; LmPK inh: 7.0%; RE007 growth inh: 16.5%; Giardia FBPA inh-1: 8.4%; Cycloheximide cs: -1.4; Tb PYK inh: 4.0%

What do the screens show for `O=C(c1cccc(F)c1)N1CCN(Cc2cccc(Br)c2)CC1`?
Shiga toxin inh: -3.6; LmPK inh: -3.9%; RE007 growth inh: -7.3%; Giardia FBPA inh-1: 14.1µM*; Cycloheximide cs: -2.2; Tb PYK inh: 4.3%; Giardia growth: 4.7%; Mammalian tox: 1.1%; Giardia FBPA inh-2: 8.7%; Rabbit aldolase: 6.7%; GAPDH counter: 8.2%

Results for Cc1c(C#N)c(O)n(CCO)c(=O)c1N=Nc1ccc2c(c1)COC2=O ?
Shiga toxin inh: 31.1; LmPK inh: -5.2%; RE007 growth inh: -12.2%; Giardia FBPA inh-1: 19.9µM*; Cycloheximide cs: 26.6*; Tb PYK inh: -8.9%; Giardia growth: inconclusive; Mammalian tox: -5.2%; Giardia FBPA inh-2: inconclusive; Rabbit aldolase: -28.4%; GAPDH counter: -21.5%

How did C/C(=N\NC(=O)c1ccc(Cl)c(Cl)c1)c1ccccn1 do in these assays?
Shiga toxin inh: 5.4; LmPK inh: -3.8%; RE007 growth inh: inconclusive; Giardia FBPA inh-1: inconclusive; Cycloheximide cs: 8.4; Tb PYK inh: 0.3%; Giardia growth: -2.6%[38.3 µM]; Mammalian tox: 2.91µM*; Giardia FBPA inh-2: 0.6%; Rabbit aldolase: -3.9%; GAPDH counter: 1.2%

What do the screens show for `CCOc1ccccc1NS(=O)(=O)c1c(C)noc1C`?
Shiga toxin inh: 56.6; LmPK inh: -0.4%; RE007 growth inh: -6.1%; Giardia FBPA inh-1: 12.6µM*; Cycloheximide cs: 8.2; Tb PYK inh: -2.4%; Giardia growth: -27.9%; Mammalian tox: -0.5%; Giardia FBPA inh-2: inconclusive; Rabbit aldolase: inconclusive; GAPDH counter: 39.8µM*

What do the screens show for `COc1ccc(Br)cc1CN1CCN(C(=O)c2ccc(F)cc2)CC1`?
Shiga toxin inh: 2.6; LmPK inh: 0.6%; RE007 growth inh: -12.5%; Giardia FBPA inh-1: 15.8µM*; Cycloheximide cs: -4.2; Tb PYK inh: -7.0%; Giardia growth: 4.5%; Mammalian tox: -11.2%; Giardia FBPA inh-2: 5.1%; Rabbit aldolase: 12.4%; GAPDH counter: -6.9%

How did COc1ccccc1NC(=O)COc1ccc(/C=N/NC(=O)c2cccnc2)cc1 do in these assays?
Shiga toxin inh: -11.9; LmPK inh: 2.2%; RE007 growth inh: -6.8%; Cycloheximide cs: 6.9; Tb PYK inh: 1.8%

From PubChem
